# Compound activity (PubChem)
# DAX1 inh-1: DAX1 (NR0B1) inhibition, primary screen; AID 652010; 370,000 compounds, 1.1% hits; inhibition, % at 6.8 µM; HEK293T StAR-luciferase reporter, SF-1/DAX-1 repression relief;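 active = inhibition above the mean over all tested compounds plus 3 SD, cut at about 3.6% in these data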;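 note: 0% = DAX-1 cells with DMSO and 100% = cells lacking DAX-1 with DMSO; higher inhibition means more luminescence from relief of DAX-1 repression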
# hgDAF-12 ag: activates the H. glycines DAF-12 receptor ligand-binding domain | HEK293 GAL4-hgDAF12 UAS-luciferase reporter, agonist luminescence; normalized to butyrate control | activation, % at 6.8 µM | 370,000 compounds, 1.8% hits | AID 687014;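 active = activation above a cutoff set at the mean of all screened compounds plus 3 SD, cut at about 10% in these data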;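 note: 0% = DMSO wells and 100% = sodium butyrate wells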
# ssDAF-12 act: S. stercoralis DAF-12 activation, primary screen; HEK293 ssDAF-12/GRIP1 lit1-tk-luc reporter, luminescence; % of 3 µM dafachronic acid response; activation, % at 6.8 µM; AID 652126; 370,000 compounds, 1% hits;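 active = activation above the mean over all tested compounds plus 3 SD, cut at about 0.9% in these data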;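 note: 0% = DMSO-only wells and 100% = 3 µM delta7-dafachronic acid wells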
# DAX1 inh-2: inhibitors of human orphan nuclear receptor DAX1 (NR0B1); P51843; HEK293 Gal4-DAX1 luciferase reporter, luminescence; inhibition, % at 6.75 µM; 340,000 compounds, 0.99% hits;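 active = inhibition above the mean over all tested compounds plus 3 SD, cut at about 4.2% in these data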;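 note: 0% = DAX1-transfected cells with DMSO and 100% = empty-vector control cells with DMSO; inhibition shows as a rise in luminescence from relieved DAX1 repression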
# Target sequence (P51843 207-470 limits assumed): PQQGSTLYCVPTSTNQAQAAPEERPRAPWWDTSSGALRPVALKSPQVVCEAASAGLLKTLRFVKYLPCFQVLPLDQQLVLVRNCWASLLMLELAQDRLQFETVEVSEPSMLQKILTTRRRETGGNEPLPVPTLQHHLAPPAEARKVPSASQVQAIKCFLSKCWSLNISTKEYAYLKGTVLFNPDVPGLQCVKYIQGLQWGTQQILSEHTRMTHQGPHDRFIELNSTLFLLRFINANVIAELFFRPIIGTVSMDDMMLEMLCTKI
# hcDAF12 agonist: activates DAF-12 receptor from parasite H. contortus; HEK293 hcDAF-12 lit1-tk-luc reporter, luminescence; 0% DMSO, 100% Δ7-dafachronic acid; activation, % at 6.8 µM; 370,000 compounds, 1.4% hits; AID 652067;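 active = activation above the mean of all tested compounds plus 3 SD, cut at about 5.5% in these data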;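 note: 100% = response to 3 µM Δ7-dafachronic acid high control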
# * marks the source's active call; other numbers are inactive results; / = no result given. Hits are enriched below; roughly 4.1% of the tested compounds scored in any of these assays.
SMILES,DAX1 inh-1,hgDAF-12 ag,ssDAF-12 act,DAX1 inh-2,hcDAF12 agonist
Cc1onc(-c2c(Cl)cccc2Cl)c1C(=O)N1CCCc2ccccc21,-0.8,-3.4,-1.4,-1.4,0.4
O=C(NCCC(=O)N1CCN(S(=O)(=O)c2ccccc2Cl)CC1)Nc1ccccc1,-1.4,-0.1,-1.4,-0.4,0.3
Cc1ccc(NC(=O)[C@@H]2CC(=O)O[C@@H]2c2ccccc2)c(C)c1,-0.5,-1.3,-1.7,/,0.7
Cc1cc2c(=O)n(C)c(SCC(=O)Nc3ccccc3)nc2s1,-0.2,-4.2,-1.0,4.8*,0.8
Brc1ccc(Cn2c(-c3ccc(Br)o3)nc3ccccc32)o1,0.5,-0.5,-1.2,-0.4,-1.8
COC(=O)c1c(NC(=O)c2ccccc2)sc(C(=O)c2ccccc2)c1C,0.7,1.9,-0.2,0.6,0.7
Cc1ccccc1CSc1nnc(C)n1N,0.4,0.0,-1.1,-0.6,-1.3
COc1ccc(C2N(c3ccc(OC)cc3)C(=O)C3CCCN32)cc1 (stereo unspecified),0.4,1.8,-0.8,5.3*,-1.1
CC(C(=O)Nc1sc2c(c1C#N)CCCCC2)N1C(=O)c2ccccc2C1=O (stereo unspecified),0.2,3.2,1.1*,1.8,3.8
COc1cccc2sc3cc(C#CC4(O)CCCCC4)ccc3c(=O)c12,2.5,10.5*,0.7,0.9,1.8
O=C(Cn1c(=O)cnc2ccccc21)Nc1ccccc1N1CCOCC1,-0.9,-0.3,-1.0,0.8,0.8
Cc1ccc(S(=O)(=O)Nc2nc(C)cc(NCCN)n2)cc1,-0.3,2.8,-1.4,4.7*,-1.2
CCCCOc1ccc(C(=O)NCC(=O)NNC(=O)c2ccco2)cc1,-0.8,0.2,-0.9,-0.5,-0.6
COc1ccc2c(c1)CN1C(=O)N(C3CCCC3)S(=O)(=O)CC21 (stereo unspecified),1.0,3.6,-0.2,/,3.3
COc1ccc(-c2cc(=O)oc3cc(OCC(=O)NCc4ccccn4)ccc23)cc1,0.0,-1.4,-1.1,5.7*,4.0
NS(=O)(=O)c1ccc2nc(NC(=O)Nc3ccccc3F)sc2c1,1.8,10.4*,-0.4,1.5,4.5
O=C(Nc1nccs1)c1ccc(COc2ccccc2)o1,1.5,11.0*,-0.4,2.7,2.0
Cc1ccc(Cc2nnc3n(-c4ccccc4)nc(C(=O)c4ccccc4)n3c2=O)cc1,-0.6,-2.1,-1.4,7.0*,-1.4
N#Cc1ccc(/C=C2\CC3(OC(=O)C4CCCCC4)CCCN2C3)cc1 (stereo unspecified),0.9,-1.0,-1.0,/,-2.9
CC(C)(C)OC(=O)N1CCN(C(=O)c2[nH]cnc2C(=O)Nc2cccc(Cl)c2)CC1,-0.3,3.8,-1.4,5.9*,0.2
O=C(c1ccccc1Oc1ccccc1)N1CCC(Oc2cccnc2)CC1,-0.8,-0.3,-0.4,/,-2.2
COC(=O)[C@]12C[C@H](CC(=O)NCc3ccc(OC)c(OC)c3)C(=O)N(Cc3cccc4ccccc34)C1=C[C@H](COCc1ccccc1)O[C@@H]2C,-1.5,0.2,-1.8,/,-4.8
Cc1ccc(-c2cn(-c3ccccc3)c(SCC(N)=O)n2)cc1C,2.2,6.6,-1.2,-0.2,-0.3
COc1ccc(N2CC(=O)N(c3ccccc3)C2=S)cc1,1.8,12.3*,-0.3,0.0,4.3
CCc1ccc(OCc2cnc(Cl)s2)cc1,0.9,-0.6,-1.5,4.4*,1.6
SMILES,DAX1 inh-1,hgDAF-12 ag,ssDAF-12 act,DAX1 inh-2,hcDAF12 agonist
CCOC(=O)C1(C)CCCCCN1C(=O)c1ccc(SC(F)(F)F)cc1 (stereo unspecified),-0.8,0.2,-0.8,/,-0.4
CC(C)(C)c1ccc(OCc2nc(-c3ccccn3)no2)c(Br)c1,3.2,11.1*,0.1,2.1,3.0
Cc1cc(C(=O)Nc2sc3c(c2C#N)CCC3)no1,1.5,7.9,-0.1,1.3,1.1
COc1ccccc1S(=O)Cc1ccc(C(=O)NC2CCCC2)o1 (stereo unspecified),0.9,-1.8,-1.4,5.5*,-0.5
O=C(COc1ccc(Cl)cc1)Nc1cccc(-c2ccc(N3CCOCC3)nn2)c1,3.5,12.0*,-0.3,-0.7,4.6
Cc1cccc(CNC(=O)c2ccc3nc(Cc4ccccc4F)oc3c2)n1,3.7*,11.4*,-0.2,1.7,1.9
NC(=O)c1ccc(Cn2c(C(=O)c3ccc(Cl)cc3)c3ccccc3[n+]2[O-])cc1,0.4,0.8,-0.5,0.3,5.7*
Cc1ccc(/C=N/NC(=O)c2ccc(Br)o2)s1,1.7,8.0,-0.8,1.9,3.8
COc1ccc(CCC[C@@H](CCC(=O)N(c2ccccc2)c2ccccc2)CCc2ccccc2)cc1,0.4,1.9,-1.5,/,-2.4
O=C(c1cc(Cl)cc(Cl)c1)N1CC[C@H]2[C@H](CCCN2Cc2ccccc2)C1,-0.8,1.0,-1.6,/,-0.3
Cc1ccccc1CNC(=O)CCn1nc(C)c2c(C)n(-c3ccccc3)nc2c1=O,0.8,-2.8,-1.1,-0.1,-0.2
COc1ccc(CNC(=O)Cc2ccc(NC(=O)C3=C(C)OCCS3)cc2)cc1,-2.3,11.1*,-0.4,-0.1,1.9
COCCn1c(C)cc(C(=O)CSc2nc3ccccc3c(=O)[nH]2)c1C,1.6,7.0,-0.2,6.5*,3.1
CC1(C(=O)NS(=O)(=O)c2ccc(Cl)cc2)CCN1C(=O)C/C=C/c1ccccc1 (stereo unspecified),0.4,-3.0,-1.1,/,0.1
O=C(COC(=O)C1CCN(/C=C/C(=O)C(F)(F)F)CC1)Nc1cccc(F)c1,0.2,0.0,-0.3,0.9,6.0*
CC(C)(C)C(=O)Nc1nc(-c2ccc3c(c2)OCO3)cs1,1.4,10.4,-0.5,3.6,0.8
COc1ccc2nc(NC3=NCCC3)sc2c1,1.7,5.6,-1.0,2.7,-0.3
CCCc1cc(=O)[nH]c(N/N=C/C=C\c2ccccc2)n1,0.4,0.9,-1.6,4.9*,-1.2
C=CC[C@H]1c2ccccc2[C@H]2N3N=Cc4ccccc4[C@H]3[C@H](CCCC)C(=O)N2N1C(=O)NCc1ccccc1,-0.7,-0.6,-1.3,/,0.4
CC(C)(C)C1N=C(c2ccc3ccccc3c2)OC1=O (stereo unspecified),0.2,2.4,-1.6,-0.1,0.4
O=C(NCc1ccccc1)C(c1cc2ccccc2o1)n1c(=O)c(-c2ccccc2)nc2ccccc21 (stereo unspecified),3.8*,5.4,0.5,/,4.1
O=C(COC(=O)CCc1c[nH]c2ccccc12)Nc1ccc([N+](=O)[O-])cc1,-0.7,-2.4,-1.2,5.2*,0.7
Cc1cccc(NC(=O)CN(C)S(=O)(=O)c2ccc3c(c2)n(C)c(=O)c(=O)n3C)c1C,-0.5,-1.4,-1.2,-0.1,6.1*
C[C@@H]1ON(C)[C@H]2C[C@H]3c4[nH]c5ccccc5c4CCN3C(=O)[C@@H]12,1.0,1.4,1.0*,-0.8,3.2
CC(NC(=O)C12CC3CC(CC(O)(C3)C1)C2)c1ccccc1 (stereo unspecified),0.2,-1.7,-1.3,5.7*,-1.0
O=C(NC1CCN(Cc2ccc(F)cc2)CC1)c1ccccc1,0.1,-0.8,-1.4,1.9,-1.6
